According to the supplement of paper PMC3334620:
In all, about 33,000 sequences were measured (“E-score (-0.5 to 0.5)”: median about -0.054, highest 2% from about 0.35 on). For the sample, the highest values were picked, then their nearest neighbours and some sequences at random.

Target: T1, Stb5 (UniProt P38699)
T1 sequence: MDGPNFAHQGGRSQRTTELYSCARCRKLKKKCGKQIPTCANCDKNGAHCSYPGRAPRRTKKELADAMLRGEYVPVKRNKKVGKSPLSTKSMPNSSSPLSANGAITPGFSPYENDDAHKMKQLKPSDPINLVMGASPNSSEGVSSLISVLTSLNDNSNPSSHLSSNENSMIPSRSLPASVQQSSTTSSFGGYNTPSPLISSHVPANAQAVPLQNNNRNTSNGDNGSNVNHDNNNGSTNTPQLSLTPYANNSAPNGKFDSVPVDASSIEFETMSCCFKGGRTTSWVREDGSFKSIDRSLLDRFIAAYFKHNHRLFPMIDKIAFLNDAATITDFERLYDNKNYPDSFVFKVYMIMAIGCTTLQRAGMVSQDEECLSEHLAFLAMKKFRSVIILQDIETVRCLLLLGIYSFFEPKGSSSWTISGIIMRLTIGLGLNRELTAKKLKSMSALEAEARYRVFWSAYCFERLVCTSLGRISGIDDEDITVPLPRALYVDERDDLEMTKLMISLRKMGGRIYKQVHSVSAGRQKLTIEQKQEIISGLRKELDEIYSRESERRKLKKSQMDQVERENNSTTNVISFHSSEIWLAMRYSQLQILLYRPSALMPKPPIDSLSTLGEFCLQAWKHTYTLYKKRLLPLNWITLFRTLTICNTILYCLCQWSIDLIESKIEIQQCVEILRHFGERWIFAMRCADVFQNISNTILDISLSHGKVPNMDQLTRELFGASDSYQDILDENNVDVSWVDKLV
Assay: PBM E-score (8-mer binding enrichment) (E-score (-0.5 to 0.5)); higher = stronger / more preferred TF binding
Details: protein concentration: 200 nM; construct: GST-full length
Description: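 Universal 'all 10-mer' protein binding microarrays (Agilent AMADID 015681) probed with GST-tagged S. cerevisiae TFs (full-length or DBD) made by in vitro transcription/translation (PURExpress), about 100-200 nM. Bound TF was detected with fluorescent anti-GST. Each ungapped 8-mer (which stands for itself and its reverse complement) is scored by the PBM enrichment score (E-score), a modified Wilcoxon-Mann-Whitney statistic from -0.5 to +0.5, computed with the Universal PBM Analysis Suite. Scale: above 0.35 generally sequence-specific binding.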

Row | Sequence | PBM E-score
1 | CGGGTATA | 0.403
2 | AGCGGGAG | 0.0448
3 | AGTGCCGC | 0.381
4 | ATACCGTG | 0.249
5 | CCCTGGCG | 0.114
6 | CGGAATTA | 0.417
7 | AGCGGACA | 0.393
8 | CGGATCTC | 0.103
9 | CCGGGTTC | 0.24
10 | TCCGCGGA | 0.144
11 | AGACCCGG | 0.341
12 | ACGGTACT | 0.389
13 | CGGTGTGA | 0.441
14 | CCTGATCC | -0.125
15 | GCTCCGGA | 0.368
16 | CCGACGCG | 0.378
17 | ACCGCGGA | 0.358
18 | AGGACCGA | 0.33
19 | AATATCCG | 0.39
20 | GGTCCGAC | 0.411
21 | AAAGCCGT | 0.324
22 | GGGGGTGA | -0.123
23 | TACCGCCA | 0.323
24 | CGTCGGTA | 0.357
25 | CCCCGGTC | 0.369

Row | Sequence | PBM E-score
26 | GATGGGTA | -0.205
27 | GTTCCCGA | 0.235
28 | CTCCCGAG | -0.213
29 | AAGGACCT | 0.00048
30 | ACCCCGTC | 0.381
31 | AAGGTCCA | -0.171
32 | CGAAGAGA | -0.138
33 | AACCGCCA | 0.167
34 | GTCCGCTA | 0.374
35 | ATGCGTTG | -0.0346
36 | TAGGCCGA | 0.125
37 | ACCGGCGA | 0.281
38 | CCCAGGAA | -0.286
39 | AAATGTTC | -0.138
40 | AGTACCCA | -0.101
41 | GCAGAGTA | -0.202
42 | CGCCCCCG | 0.209
43 | TCTAGTCA | -0.11
44 | ACGGGGCC | 0.221
45 | ACCGGTGA | 0.319
46 | GGCGGAAC | 0.25
47 | CCGATCGA | 0.285
48 | ACCCGCCC | 0.276
49 | ATGATGGC | -0.19
50 | ACGCAGAG | -0.218

Row | Sequence | PBM E-score
51 | CAGACCGG | 0.272
52 | GGACCGCA | 0.188
53 | GCCGGACC | 0.281
54 | CGACGATC | -0.058
55 | GAACCCGC | 0.199
56 | ACAGCGTA | -0.0758
57 | CCCCTCAC | -0.231
58 | ACCGCTCT | 0.226
59 | CAGCGGAA | 0.164
60 | ATGAGGCA | -0.24
61 | GGTGATAC | 0.369
62 | ACCCCGCA | 0.382
63 | GCCGCTAA | 0.296
64 | AGGTCCCA | -0.357
65 | GCCTCGCA | -0.0909
66 | AATGCCTG | -0.102
67 | TCAAGTAA | -0.0626
68 | AGCCGCTA | 0.173
69 | GTTGCAAC | 0.183
70 | AAGACCAT | -0.18
71 | ATGCCGCC | 0.423
72 | CATCCCGG | 0.134
73 | AACTAGCA | -0.134
74 | CCGATCGG | 0.413
75 | AGGCGCTA | 0.0525

Row | Sequence | PBM E-score
76 | CTGTCCGA | 0.201
77 | ACCTCCGG | 0.372
78 | GTCCGTTA | 0.355
79 | AAGACCTC | -0.0749
80 | GGGAATAA | 0.373
81 | CCTGAAGG | -0.14
82 | ATGGTTCG | -0.0398
83 | CACAAGCG | -0.0542
84 | CATAGCGC | 0.161
85 | AGCGGGAA | 0.357
86 | AAGGCCGC | 0.441
87 | CCAGCCAG | -0.223
88 | AAAGCACC | 0.311
89 | GGGCTTTA | 0.326
90 | GGGTGTTA | 0.25
91 | AGTCCGAA | 0.299
92 | ACCGCAGT | 0.206
93 | GAATCCTC | -0.239
94 | ACTGCTTG | -0.185
95 | ATAAGGGG | -0.0458
96 | CGGCCCTA | 0.426
97 | GCACCGCC | 0.377
98 | GTCCGGAC | 0.348
99 | CGCCTTAA | 0.0389
100 | AAACCGAC | 0.222

Row | Sequence | PBM E-score
101 | GCCGATGA | 0.357
102 | GGGCGGCA | 0.323
103 | AACGGGGC | 0.294
104 | CACGACGG | 0.168
105 | ACGCCAGC | -0.181
106 | ACCTGGAG | -0.133
107 | CCCGACCG | 0.355
108 | ACCGACAT | 0.322
109 | AGAGCGGA | 0.312
110 | CGGTCCGC | 0.298
111 | ATAAAGCG | 0.236
112 | AGCGGAGA | 0.236
113 | GGCCCGAC | 0.358
114 | ATTCCGTG | 0.00715
115 | AATACCGC | 0.454
116 | ACCCGACC | 0.279
117 | AGAAAGAC | -0.0525
118 | ACCCGGTC | 0.204
119 | CGTGATAA | 0.0332
120 | CAGCTCCG | 0.136
121 | ACTCAAGG | -0.223
122 | GGTTGTCA | -0.0232
123 | AGCACGAC | -0.2
124 | ACCGCTGA | 0.255
125 | GTCCGAGA | 0.184

Row | Sequence | PBM E-score
126 | ATCCCCGC | 0.453
127 | CGCCGCCA | 0.348
128 | ATAGAGTG | -0.054
129 | ACCCCCTC | -0.265
130 | GCGACAGC | 0.105
131 | CCCGTGAC | 0.155
132 | GACCGTTA | 0.278
133 | AAAAAGTC | 0.175
134 | CCACCGAA | 0.117
135 | AGGACTTC | -0.196
136 | AAGCCCCG | 0.431
137 | CAGTCCCG | 0.192
138 | GCGTCATA | -0.0207
139 | ATAAGTCC | 0.443
140 | TCCAACAA | -0.129
141 | GGCAGTAA | 0.256
142 | AGCTCTCC | -0.325
143 | AAGTTCCG | 0.373
144 | GTTTTCGA | -0.115
145 | AACGCCGG | 0.44
146 | CTCGGACA | 0.233
147 | GCTGGCCC | -0.184
148 | CTTGACTA | -0.193
149 | ATGTGGGC | 0.089
150 | CTGGGAGA | -0.253

Row | Sequence | PBM E-score
151 | CGGAGTGC | 0.198
152 | AGAGACGG | 0.0766
153 | AGGGCCGC | 0.36
154 | CCTGCCCC | 0.0235
155 | AAGTTCCT | -0.098
156 | GCTTCGAA | -0.0877
157 | CGGACGTC | 0.0917
158 | ATACACCG | 0.402
159 | AGGTGTCC | -0.164
160 | CCTCTAAA | -0.196
161 | ACAGTAAT | -0.154
162 | AGTACGAT | -0.165
163 | CATCCATG | -0.205
164 | CCTGACTC | -0.153
165 | AGCGGTCC | 0.327
166 | GAGCCCGA | 0.264
167 | ACGATTAC | -0.161
168 | CTCGTCCA | -0.102
169 | TTCACAAA | -0.00748
170 | ATCGGTCC | 0.396
171 | GAACTGCC | -0.118
172 | CGCCCCGC | 0.325
173 | TAAATCTA | -0.0639
174 | AGCATCGC | 0.0104
